Nine compounds from PubChem BioAssay (EPA / NIEHS) can be followed below.

Assay [1] can be described thus: ATG_GLI_CIS: Attagene CIS-FACTORIAL HepG2 Assay for human Zinc Finger Protein GLI1 (AID 2282945). To be noted: HepG2, Attagene cis-factorial reporter mRNA, GLI element; actives raise or lower the signal. The method in brief: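 Bidirectional curve fits relative to DMSO, using reporter mRNA levels from RT-PCR plus capillary electrophoresis. Cells were HepG2 transiently carrying cis-regulated reporter constructs, harvested 24 h after dosing.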

In assay [2] the target is Bile acid receptor (Homo sapiens) (UniProt Q96RI1). Kind of assay: ATG_IR1_CIS: Attagene CIS-FACTORIAL HepG2 Assay for human Nuclear Receptor Subfamily 1 Group H Member 4 (NR1H4), IR1 submotif (AID 2282946). To be noted: IR1 reporter transcription, actives raise or lower the signal. The method in brief: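 Cells (human HepG2) carry transiently transfected cis-promoter reporter transcription units. Compounds are incubated 24 h, total RNA is reverse-transcribed and amplified, and labelled fragments are resolved by capillary electrophoresis. Curves use DMSO as baseline.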

Assay [3] is described as follows: ATG_ISRE_CIS: Attagene CIS-FACTORIAL HepG2 Assay for human Interferon Regulatory Factor 1 (IRF1) binding to an Interferon-Stimulated Response Element (ISRE) (AID 2282948). To be noted: HepG2 ISRE cis-reporter (Attagene), mRNA transcription readout; actives raise or lower the signal. The method in brief:
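Quantitation relies on labelled RT-PCR fragments separated by capillary electrophoresis. Human HepG2 cells bearing cis-promoter reporter constructs were treated 24 h; DMSO served as baseline for bidirectional fitting.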

Assay [4] is described as follows: ATG_M_32_CIS: Attagene CIS-FACTORIAL HepG2 Assay for M32 Transcription Factor (Internal Marker) (AID 2282949).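 Further: background control marker of the multiplexed CIS panel rather than a real target.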 To be noted: HepG2 Attagene cis-factorial M32 reporter, mRNA; actives raise or lower the signal. The method in brief: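 Fluorescent capillary electrophoresis peaks of HpaI-digested, FAM-labelled RT-PCR reporter products give the signal. Source: transiently transfected human liver HepG2 cells, 24 h after chemical dosing; bidirectional fitting against DMSO.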

The nature of assay [5]: ATG_M_06_CIS: Attagene CIS-FACTORIAL HepG2 Assay for M06 Transcription Factor (Internal Marker) (AID 2282950). To be noted: HepG2 Attagene CIS-FACTORIAL M06 internal marker reporter; actives raise or lower the signal. The method in brief: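 Serves as a background control readout. Transfected HepG2 exposed to compounds for 24 h, then reporter transcripts quantified by fluorescent RT-PCR and capillary electrophoresis. Both directions fitted against DMSO baseline.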

Assay [6] can be described thus: ATG_MRE_CIS: Attagene CIS-FACTORIAL HepG2 Assay for human Metal Responsive Element (MRE) (AID 2282954). To be noted: HepG2 MRE cis-reporter transcription, Attagene multiplex; actives raise or lower the signal. The method in brief:
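Transient MRTU transfection of HepG2 (FuGene 6); 24 h dosing; total RNA → oligo(dT) RT, PCR, 6-FAM primer extension, HpaI cut, CE. Bidirectional fit vs DMSO.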

The nature of assay [7]: ATG_PBREM_CIS: Attagene CIS-FACTORIAL HepG2 Assay for human Phenobarbital-responsive Enhancer Module (PBREM) (AID 2282955). To be noted: HepG2 PBREM cis-reporter, Attagene multiplexed transcription; actives raise or lower the signal. The method in brief: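 Readout: reporter mRNA, fluorescent RT-PCR fragments separated by capillary electrophoresis. System: HepG2 transiently transfected with cis-regulated reporter units. Exposure: 24 h. Analysis: bidirectional, DMSO baseline.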

The target in assay [8] is Paired box protein Pax-6 (Homo sapiens) (UniProt P26367). Briefly: ATG_Pax6_CIS: Attagene CIS-FACTORIAL HepG2 Assay for human Paired Box 6 (PAX6) (AID 2282956). To be noted: HepG2 CIS-FACTORIAL PAX6 reporter transcription, RNA readout; actives raise or lower the signal. The method in brief: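 After twenty-four hours of chemical exposure, transfected HepG2 cells are harvested for RNA. Cis-promoter reporter transcripts are amplified, fluorescently labelled and sized by capillary electrophoresis, with gain and loss of signal scored against DMSO.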

Assay [9] in a line: ATG_PXRE_CIS: Attagene CIS-FACTORIAL HepG2 Assay for human Pregnane X Receptor Element (PXRE) (AID 2282957). To be noted: HepG2 Attagene CIS-FACTORIAL PXRE reporter, mRNA; actives raise or lower the signal. The method in brief: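 Transiently transfected HepG2 cells were dosed and incubated for 24 h. RNA was then isolated, DNase-treated, reverse-transcribed and reporter sequences amplified. Labeled, HpaI-digested fragments were quantified by capillary electrophoresis against DMSO.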

Assay [10] can be described thus: ATG_PPRE_CIS: Attagene CIS-FACTORIAL HepG2 Assay for human Peroxisome Proliferator-activated Response Element (PPRE) (AID 2282958). To be noted: HepG2 PPRE cis-element reporter, Attagene transcription factor profiling; actives raise or lower the signal. The method in brief: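 After human HepG2 hepatoma cells were transiently transfected with cis-promoter reporter constructs, they were exposed to test chemicals for 24 hours. Reporter RNA was then reverse-transcribed, PCR-amplified, FAM-labeled, HpaI-digested and quantified by capillary electrophoresis.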

The nature of assay [11]: ATG_Sox_CIS: Attagene CIS-FACTORIAL HepG2 Assay for human SRY-box transcription factor (SOX) (AID 2282960). To be noted: HepG2 Attagene cis-factorial SOX reporter, mRNA; actives raise or lower the signal. The method in brief: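 Using transiently transfected HepG2 cells, reporter transcription driven by cis elements was assessed 24 h after dosing. Signal was fluorescence of capillary-separated RT-PCR products, with DMSO defining baseline activity.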

In assay [12] the target is Transcription factor Sp1 (Homo sapiens) (UniProt P08047). Kind of assay: ATG_Sp1_CIS: Attagene CIS-FACTORIAL HepG2 Assay for human Specificity Protein 1 (Sp1) (AID 2282961). To be noted: HepG2 Sp1 cis-reporter transcription, actives raise or lower the signal. The method in brief: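 After transient transfection of HepG2 cells with cis-promoter reporter units and 24 h chemical treatment, reporter transcripts were quantified by RT-PCR and capillary electrophoresis fluorescence. Gain- and loss-of-signal fitted against DMSO.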

Assay [13] addresses Signal transducer and activator of transcription 3 (Homo sapiens) (UniProt P40763). Kind of assay: ATG_STAT3_CIS: Attagene CIS-FACTORIAL HepG2 Assay for human Signal Transducer and Activator of Transcription 3 (STAT3) (AID 2282963). To be noted: HepG2, Attagene cis-factorial STAT3 reporter transcription; actives raise or lower the signal. The method in brief:
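Endogenous STAT3-responsive cis-element activity was read in transiently transfected HepG2 cells after 24 h treatment. Reporter transcripts were quantified via RT-PCR and capillary electrophoresis, with DMSO as negative control and bidirectional curve fitting.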

Assay [14] in a line: ATG_TA_CIS: Attagene CIS-FACTORIAL HepG2 Assay for human TA Basal Promoter (AID 2282964). To be noted: HepG2 Attagene CIS-factorial TA basal promoter reporter; actives raise or lower the signal. The method in brief: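 Background-control readout: TA basal promoter reporter mRNA, fitted in both directions relative to DMSO. Measured by RT-PCR and capillary electrophoresis 24 hours after treating HepG2 human liver cells transiently carrying multiplexed cis-regulated reporter constructs.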

For assay [15], the target named is Hypoxia-inducible factor 1-alpha (Homo sapiens) (UniProt Q16665). Kind of assay: ATG_HIF1a_CIS: Attagene CIS-FACTORIAL HepG2 Assay for human Hypoxia Inducible Factor 1 (HIF1A) (AID 2282951). To be noted: HepG2 Attagene cis-factorial HIF1a reporter transcription; actives raise or lower the signal. The method in brief:
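Endogenous-TF cis reporter readout, human HepG2 cells, 24 h incubation; mRNA detected via RT-PCR and capillary electrophoresis fluorescence; DMSO-normalised bidirectional fitting.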

Assay [16] concerns the target Hepatocyte nuclear factor 6 (Homo sapiens) (UniProt Q9UBC0). Briefly: ATG_HNF6_CIS: Attagene CIS-FACTORIAL HepG2 Assay for human Hepatocyte Nuclear Factor 6 (HNF6) (AID 2282952). To be noted: HepG2 Attagene cis-factorial HNF6 reporter transcription; actives raise or lower the signal. The method in brief: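 Reporter mRNA induction or loss in HepG2 after 24 h exposure; transient cis-MRTU transfection; fragments quantified by capillary electrophoresis; bidirectional analysis, DMSO as negative control.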

A short description of assay [17]: ATG_SREBP_CIS: Attagene CIS-FACTORIAL HepG2 Assay for human Sterol Regulatory Element Binding (SREBP) (AID 2282962). To be noted: HepG2 Attagene cis-factorial SREBP reporter, mRNA; actives raise or lower the signal. The method in brief: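 Twenty-four hours after chemical dosing of transfected HepG2 cultures, reporter RNA was converted to cDNA, amplified, end-labelled with 6-FAM and resolved by capillary electrophoresis. Responses were fitted relative to DMSO.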

The target in assay [18] is Heat shock factor protein 1 (Homo sapiens) (UniProt Q00613). Briefly: ATG_HSE_CIS: Attagene CIS-FACTORIAL HepG2 Assay for human Heat Shock Transcription Factor 1 (HSE) (AID 2282953). To be noted: HepG2 HSE cis-reporter, Attagene RNA transcription; actives raise or lower the signal. The method in brief:
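Endogenous transcription factor activity in transiently transfected HepG2, read as reporter mRNA by RT-PCR with fluorescent capillary electrophoresis after 24 h. Gain or loss of signal fitted versus DMSO baseline.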

Assay [19] is described as follows: ATG_RORE_CIS: Attagene CIS-FACTORIAL HepG2 Assay for human RAR-related Orphan Receptor Element (RORE) (AID 2282959). To be noted: HepG2 Attagene cis-factorial RORE reporter, mRNA; actives raise or lower the signal. The method in brief:
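Measured here: transcript induction of a cis-regulated reporter in HepG2 cells transiently transfected via FuGene 6. After 24 h, RNA was processed by RT-PCR and fluorescent capillary electrophoresis; DMSO defined baseline activity.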

Some compounds were tested as several samples or in several runs, with calls that do not always agree. Activity calls are given as the source filed them. How the source made its calls: active means hit-call score of the fitted dose curve at least 0.9, where 1 is the maximum; inactive means score below 0.9.

Signal transducer and activator of transcription 3 (Homo sapiens), sequence (P40763 whole entry, looked up): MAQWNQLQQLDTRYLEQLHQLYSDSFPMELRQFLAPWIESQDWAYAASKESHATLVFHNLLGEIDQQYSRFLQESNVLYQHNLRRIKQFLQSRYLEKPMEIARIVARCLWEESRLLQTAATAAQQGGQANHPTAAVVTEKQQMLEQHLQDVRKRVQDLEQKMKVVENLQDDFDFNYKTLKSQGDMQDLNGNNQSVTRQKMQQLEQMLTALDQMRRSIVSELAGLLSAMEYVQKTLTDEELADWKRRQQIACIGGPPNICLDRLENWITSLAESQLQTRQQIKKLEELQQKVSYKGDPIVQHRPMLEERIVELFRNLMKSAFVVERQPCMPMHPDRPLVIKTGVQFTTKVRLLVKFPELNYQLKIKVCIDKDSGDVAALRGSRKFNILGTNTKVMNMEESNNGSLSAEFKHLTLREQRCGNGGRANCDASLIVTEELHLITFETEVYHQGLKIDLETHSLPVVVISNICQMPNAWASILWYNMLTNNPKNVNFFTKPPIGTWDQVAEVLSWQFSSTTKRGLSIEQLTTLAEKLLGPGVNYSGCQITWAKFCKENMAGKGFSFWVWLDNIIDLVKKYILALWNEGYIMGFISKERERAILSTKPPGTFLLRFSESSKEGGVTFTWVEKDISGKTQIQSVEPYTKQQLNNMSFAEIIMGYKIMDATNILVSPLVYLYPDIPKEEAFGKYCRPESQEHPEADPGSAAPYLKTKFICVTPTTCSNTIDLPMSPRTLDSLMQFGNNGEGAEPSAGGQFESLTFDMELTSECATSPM
Hepatocyte nuclear factor 6 (Homo sapiens), sequence (Q9UBC0 whole entry, looked up, the tested form may be a part): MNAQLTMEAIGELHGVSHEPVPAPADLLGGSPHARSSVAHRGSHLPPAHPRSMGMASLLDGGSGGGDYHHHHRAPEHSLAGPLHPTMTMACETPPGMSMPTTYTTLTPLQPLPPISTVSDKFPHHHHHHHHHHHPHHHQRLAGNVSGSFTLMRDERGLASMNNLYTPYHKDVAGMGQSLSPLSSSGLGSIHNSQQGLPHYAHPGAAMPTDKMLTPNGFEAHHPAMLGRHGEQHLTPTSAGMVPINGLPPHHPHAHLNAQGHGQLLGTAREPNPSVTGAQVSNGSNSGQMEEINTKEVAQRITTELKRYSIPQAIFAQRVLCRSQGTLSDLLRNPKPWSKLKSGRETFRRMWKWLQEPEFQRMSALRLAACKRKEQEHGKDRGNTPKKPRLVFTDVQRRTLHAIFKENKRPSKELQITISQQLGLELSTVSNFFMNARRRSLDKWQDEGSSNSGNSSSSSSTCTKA
Hypoxia-inducible factor 1-alpha (Homo sapiens), sequence (Q16665 whole entry, looked up): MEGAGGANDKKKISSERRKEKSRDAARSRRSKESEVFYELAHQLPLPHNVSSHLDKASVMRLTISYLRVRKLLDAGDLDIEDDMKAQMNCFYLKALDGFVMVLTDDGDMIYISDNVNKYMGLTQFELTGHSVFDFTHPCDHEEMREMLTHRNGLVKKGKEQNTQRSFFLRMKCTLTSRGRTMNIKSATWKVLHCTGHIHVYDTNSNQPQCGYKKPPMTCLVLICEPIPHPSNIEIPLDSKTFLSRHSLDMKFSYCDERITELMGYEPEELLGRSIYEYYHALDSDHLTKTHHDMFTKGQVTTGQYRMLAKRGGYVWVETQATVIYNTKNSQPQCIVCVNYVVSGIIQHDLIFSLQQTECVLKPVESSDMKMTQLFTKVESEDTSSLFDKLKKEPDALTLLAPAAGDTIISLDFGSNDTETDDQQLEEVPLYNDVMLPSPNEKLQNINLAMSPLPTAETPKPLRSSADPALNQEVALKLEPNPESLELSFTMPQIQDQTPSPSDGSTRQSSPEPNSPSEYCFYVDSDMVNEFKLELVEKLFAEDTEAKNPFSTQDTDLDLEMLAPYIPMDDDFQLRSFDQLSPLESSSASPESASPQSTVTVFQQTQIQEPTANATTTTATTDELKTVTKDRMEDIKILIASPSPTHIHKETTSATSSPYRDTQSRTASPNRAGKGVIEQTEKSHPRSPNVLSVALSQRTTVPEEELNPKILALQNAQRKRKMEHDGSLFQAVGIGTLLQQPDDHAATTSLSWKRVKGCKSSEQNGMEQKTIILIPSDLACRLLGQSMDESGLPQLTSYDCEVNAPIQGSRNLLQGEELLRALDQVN
Transcription factor Sp1 (Homo sapiens), sequence (P08047 whole entry, looked up): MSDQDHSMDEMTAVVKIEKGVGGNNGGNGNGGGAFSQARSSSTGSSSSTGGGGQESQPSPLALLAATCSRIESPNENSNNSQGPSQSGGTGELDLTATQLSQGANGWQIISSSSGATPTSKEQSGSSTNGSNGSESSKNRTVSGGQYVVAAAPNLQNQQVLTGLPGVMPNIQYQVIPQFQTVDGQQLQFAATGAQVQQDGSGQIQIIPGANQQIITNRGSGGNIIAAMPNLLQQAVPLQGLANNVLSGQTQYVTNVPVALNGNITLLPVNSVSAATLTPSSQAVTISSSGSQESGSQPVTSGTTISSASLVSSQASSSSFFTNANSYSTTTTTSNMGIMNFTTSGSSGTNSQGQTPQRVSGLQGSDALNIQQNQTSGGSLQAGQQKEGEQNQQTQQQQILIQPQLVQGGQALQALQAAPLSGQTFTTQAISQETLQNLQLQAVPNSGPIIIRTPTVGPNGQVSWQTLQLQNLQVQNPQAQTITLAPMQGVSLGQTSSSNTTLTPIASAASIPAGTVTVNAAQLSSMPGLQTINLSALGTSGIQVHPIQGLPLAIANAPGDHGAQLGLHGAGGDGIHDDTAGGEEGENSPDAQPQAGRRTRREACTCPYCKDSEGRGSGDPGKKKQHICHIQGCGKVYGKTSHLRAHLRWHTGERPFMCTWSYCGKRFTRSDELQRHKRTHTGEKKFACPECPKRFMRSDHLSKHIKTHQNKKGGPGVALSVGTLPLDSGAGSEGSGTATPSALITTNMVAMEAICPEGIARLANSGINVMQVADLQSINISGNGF
Paired box protein Pax-6 (Homo sapiens), sequence (P26367 whole entry, looked up): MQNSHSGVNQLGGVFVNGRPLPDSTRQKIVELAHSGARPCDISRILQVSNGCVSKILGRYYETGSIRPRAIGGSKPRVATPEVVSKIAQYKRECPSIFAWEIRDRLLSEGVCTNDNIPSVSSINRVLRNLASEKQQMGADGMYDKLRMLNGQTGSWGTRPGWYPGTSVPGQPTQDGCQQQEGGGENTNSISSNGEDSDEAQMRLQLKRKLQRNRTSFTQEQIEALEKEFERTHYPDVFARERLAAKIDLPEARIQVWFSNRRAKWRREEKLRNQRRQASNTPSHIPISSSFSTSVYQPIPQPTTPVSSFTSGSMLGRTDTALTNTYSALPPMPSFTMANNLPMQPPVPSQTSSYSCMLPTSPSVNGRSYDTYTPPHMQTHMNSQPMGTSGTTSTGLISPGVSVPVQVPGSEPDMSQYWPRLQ
Heat shock factor protein 1 (Homo sapiens), sequence (Q00613 whole entry, looked up): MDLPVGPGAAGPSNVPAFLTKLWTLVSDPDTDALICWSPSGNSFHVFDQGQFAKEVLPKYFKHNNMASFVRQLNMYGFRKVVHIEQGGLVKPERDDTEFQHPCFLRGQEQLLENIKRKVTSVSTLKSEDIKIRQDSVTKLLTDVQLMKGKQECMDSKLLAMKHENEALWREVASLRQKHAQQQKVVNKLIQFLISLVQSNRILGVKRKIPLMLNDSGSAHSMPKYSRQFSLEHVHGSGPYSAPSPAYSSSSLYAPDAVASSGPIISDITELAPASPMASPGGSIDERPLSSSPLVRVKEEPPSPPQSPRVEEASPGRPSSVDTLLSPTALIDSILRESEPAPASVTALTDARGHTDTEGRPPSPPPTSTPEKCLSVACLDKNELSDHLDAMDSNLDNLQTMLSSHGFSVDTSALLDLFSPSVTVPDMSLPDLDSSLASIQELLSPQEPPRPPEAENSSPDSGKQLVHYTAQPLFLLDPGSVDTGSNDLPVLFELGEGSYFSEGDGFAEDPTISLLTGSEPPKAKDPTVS
Bile acid receptor (Homo sapiens), sequence (Q96RI1 whole entry, looked up, the tested form may be a part): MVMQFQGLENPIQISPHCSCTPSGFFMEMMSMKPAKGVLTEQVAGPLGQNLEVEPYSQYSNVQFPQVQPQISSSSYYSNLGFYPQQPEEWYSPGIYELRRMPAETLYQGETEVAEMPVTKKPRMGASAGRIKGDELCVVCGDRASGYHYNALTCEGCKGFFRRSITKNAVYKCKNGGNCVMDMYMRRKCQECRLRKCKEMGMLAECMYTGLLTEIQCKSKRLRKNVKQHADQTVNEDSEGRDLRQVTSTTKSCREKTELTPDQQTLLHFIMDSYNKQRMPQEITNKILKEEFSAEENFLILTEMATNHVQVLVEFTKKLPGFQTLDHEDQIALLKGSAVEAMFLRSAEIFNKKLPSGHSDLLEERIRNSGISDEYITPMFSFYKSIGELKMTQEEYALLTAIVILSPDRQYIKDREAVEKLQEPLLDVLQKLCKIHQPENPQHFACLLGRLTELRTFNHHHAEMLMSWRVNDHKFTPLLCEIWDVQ

For `CCCCCC=O`, the outcome in assay [1], in assay [2], in assay [3], in [4], in assay [5] and in assay [6] was inactive. For the same compound, the result in [7], in [8], in assay [9], in [10], in assay [11] and in [12] was inactive. In addition, the call in [13] and in assay [14] was inactive.
As a reminder, the AC50 is the concentration giving half of the maximal activity seen. In the case of `Cc1ccc(S(=O)(=O)NCl)cc1`, the call in assay [1], in assay [3], in [4], in assay [5], in assay [15] and in [16] was inactive. Moreover, the outcome in assay [6], in assay [8], in assay [9], in [11], in assay [12] and in assay [17] was inactive. Moreover, the compound was called inactive in assay [13] and in assay [14]. Further, the half-maximal activity concentration (AC50) in assay [9] is 131 µM (active).
With `N=C(N)C(F)(F)C(F)(F)C(F)(F)C(F)(F)C(F)(F)C(F)(F)C(F)(F)F`, the compound was classed as inactive in assay [1], in [2], in assay [3], in [4], in assay [5] and in assay [18]. The result in [6], in [7], in assay [8], in assay [9], in assay [10] and in assay [12] was inactive. The compound was classed as inactive in assay [13] and in assay [14]. Further, in [15], the AC50 is 242 µM (active).
Take `c1ccc(B(c2ccccc2)c2ccccc2)cc1`: the outcome in assay [1], in [2], in [3], in assay [4], in assay [5] and in assay [16] was inactive. The result in assay [18], in assay [7], in assay [8], in assay [10], in [11] and in [12] was inactive. Moreover, the compound was classed as inactive in [17], in assay [13] and in assay [14]. For the same compound, the AC50 in assay [6] was 51.6 µM (active); in [9], 5.22 µM (active); in [19], 71.5 µM (active).
With `O[Si](c1ccccc1)(c1ccccc1)c1ccccc1`, the AC50 in assay [1] is 134 µM (active); in assay [2], 10.2 µM (active); in assay [6], 33.3 µM (active); in [9], 0.897 µM (active). Also, the outcome in assay [3], in assay [4], in assay [15], in [7], in [8] and in assay [10] was inactive. The call in assay [11], in [12], in assay [13] and in assay [14] was inactive.
Consider `CCCCCCCOC(=O)c1ccccc1C(=O)OCCCCCCC`, for which the call in [1], in [2], in [3], in assay [4], in assay [15] and in assay [6] was inactive. The outcome in [7], in assay [8], in [10], in assay [19], in assay [11] and in [12] was inactive. The call in [13] and in assay [14] was inactive. Moreover, the half-maximal activity concentration (AC50) in [9] was 5.36 µM (active).
On to `O=C(O)C(F)(OC(F)(F)C(F)(OC(F)(F)C(F)(F)C(F)(F)F)C(F)(F)F)C(F)(F)F` (stereo unspecified), for which the result in [1], in [2], in [3], in [4], in assay [16] and in assay [18] was inactive. In addition, the call in assay [6], in assay [7], in assay [8], in [9], in [10] and in assay [19] was inactive. Further, the compound was classed as inactive in assay [11], in assay [12], in assay [13] and in assay [14].
For the compound `O=C(O)C(F)(F)C(F)(F)F`, the compound was classed as inactive in assay [1], in assay [2], in assay [3], in [4], in assay [16] and in [18]. In addition, the call in assay [6], in assay [7], in assay [8], in [9], in assay [10] and in [12] was inactive. Also, the outcome in assay [13] and in [14] was inactive.
For `OCC(F)(F)C(F)(F)C(F)(F)C(F)(F)C(F)(F)C(F)(F)F`, the outcome in assay [1], in [2], in assay [3], in assay [4], in assay [15] and in assay [16] was inactive. Also, the compound was called inactive in [6], in [8], in [10], in assay [12], in assay [13] and in assay [14]. In addition, the AC50 was 282 µM (active) in [7], 242 µM (active) in assay [9] and 234 µM (active) in assay [17].
